Assay outcomes deposited in PubChem by The Scripps Research Institute Molecular Screening Center.
Most compounds without a hit are left out; they make up all but 3.2% or so of the library.
rCAG RNA binder: binders of r(CAG) RNA repeats, primary screen, biochemical, fluorescence. 370,000 compounds, 1.3% hits. inhibition, % at 3 µM. r(CAG) RNA repeat, TO-PRO-1 dye displacement fluorescence;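 active = inhibition above the plate cutoff, the mean of all test compounds on that plate plus 3 SD, cut at about 35% in these data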;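 also: 0% = DMSO alone and 100% = 100 µM mitoxantrone as full dye displacement; higher means more dye released from RNA so lower well fluorescence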
PG9 Ab binder: binders of HIV-1 gp120 antibody PG9, primary screen, biochemical, TR-FRET | inhibition, % at 6.7 µM | TR-FRET gp120-PG9 antibody binding | AID 624416, 2012 | HIV-1 gp120 / PG9 antibody interaction | 360,000 compounds, 0.43% hits; in the data active = inhibition above about 8.5%
bovine MsrA act: bovine MsrA enzyme activators, primary screen, biochemical, absorbance, HTS | Methionine sulfoxide reductase A (Bos taurus) | purified bovine MsrA, absorbance read-out | activation, % at 10.6 µM | 360,000 compounds, 0.3% hits | AID 602163, 2012; in the data active = activation above about 7.5%;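 also: 0% = vehicle and 100% = reference activator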
HGIII-sPLA2 inh: human group III sPLA2 inhibitors, primary screen, biochemical, QFRET, BODIPY PC-A2 liposome substrate; QFRET BODIPY PC-A2 liposome hydrolysis, fluorescence; inhibition, % at 12.2 µM; 370,000 compounds, 0.56% hits; AID 743126, 2013;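 active = inhibition above mean plus 3 SD of compounds lying within the high and low control bounds, cut at about 19% in these data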;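 also: 0% = median of test compound wells and 100% = no enzyme DMSO wells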
Target sequence (Q9NZ20 whole entry, looked up): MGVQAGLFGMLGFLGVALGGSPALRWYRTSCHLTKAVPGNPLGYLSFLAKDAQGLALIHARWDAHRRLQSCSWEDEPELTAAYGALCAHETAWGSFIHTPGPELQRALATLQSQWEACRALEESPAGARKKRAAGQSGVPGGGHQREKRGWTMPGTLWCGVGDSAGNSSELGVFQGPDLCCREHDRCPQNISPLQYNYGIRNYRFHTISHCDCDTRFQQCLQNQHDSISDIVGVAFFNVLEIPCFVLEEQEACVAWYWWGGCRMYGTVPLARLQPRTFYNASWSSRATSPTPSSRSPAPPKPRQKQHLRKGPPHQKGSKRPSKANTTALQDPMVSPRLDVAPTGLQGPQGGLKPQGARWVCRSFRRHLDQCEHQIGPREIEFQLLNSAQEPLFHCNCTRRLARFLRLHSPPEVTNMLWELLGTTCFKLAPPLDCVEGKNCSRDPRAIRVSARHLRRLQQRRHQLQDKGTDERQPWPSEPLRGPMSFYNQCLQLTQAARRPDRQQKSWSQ
MsrA inhibitor: bovine MsrA enzyme inhibitors, primary screen, biochemical, absorbance, HTS | inhibition, % at 15.5 µM | 360,000 compounds, 0.75% hits | purified bovine MsrA, absorbance read-out;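 also: 0% = vehicle wells with enzyme and 100% = reference inhibitor wells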
MsrA inh confirm: bovine MsrA inhibitors, retest, confirmation, biochemical, absorbance, HTS; shares compounds with MsrA inhibitor; AID 651822, 2012; 2,300 compounds, 41% hits; purified bovine MsrA, absorbance read-out; inhibition, % at 15.5 µM;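 also: coupled to thioredoxin reductase with NADPH and selenocystamine and DMSO as substrate; 0% = vehicle only and 100% = full effect of reference inhibitor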
Active calls of the source: *. Rule as the data show it, unless noted: active = inhibition above about 4.5%; inactive = the rest.

For CN(C)/C=C1/NC(=S)NC1=O the results were rCAG RNA binder -0.6, PG9 Ab binder -1.3, bovine MsrA act -3.2, HGIII-sPLA2 inh 3.2, MsrA inhibitor 5.5* and MsrA inh confirm 6.7*.
`O=C(NCC1CCCO1)c1cc2cc(Cl)ccc2[nH]1` (centres undefined) gave rCAG RNA binder -3.7, PG9 Ab binder -0.5, bovine MsrA act -6.3, HGIII-sPLA2 inh 3.7 and MsrA inhibitor 1.1.
Screening CC1(C)CC(=O)c2sc(NS(C)(=O)=O)nc2C1 returned rCAG RNA binder -1.2, PG9 Ab binder 1.9, bovine MsrA act -4.9, HGIII-sPLA2 inh -1.4, MsrA inhibitor 6.6* and MsrA inh confirm 3.9.
For Cc1cccn2c(=O)nc(SCC(=O)N3CCCC3)nc12 the results were rCAG RNA binder 1.2, PG9 Ab binder 1.9, bovine MsrA act -0.2, HGIII-sPLA2 inh 7.6 and MsrA inhibitor 2.7.
For Cc1ccc(Nc2ccc(C(N)=O)cc2[N+](=O)[O-])cc1C the results were rCAG RNA binder 2.1, PG9 Ab binder -0.2, bovine MsrA act -4.4, HGIII-sPLA2 inh 10.2, MsrA inhibitor 19.1* and MsrA inh confirm 11.6*.
C=CCn1c(CSCc2ccc(F)cc2)n[nH]c1=S was read as rCAG RNA binder -2.5, PG9 Ab binder 1.9, bovine MsrA act 2.5, HGIII-sPLA2 inh 14.7 and MsrA inhibitor -0.7.
CC1(C)CC(=O)c2sc(NS(=O)(=O)c3ccc([N+](=O)[O-])cc3)nc2C1 was read as rCAG RNA binder 21.8, PG9 Ab binder 0.0, bovine MsrA act -2.3, HGIII-sPLA2 inh -15.5, MsrA inhibitor 6.3* and MsrA inh confirm 3.7.
For O=C(N/N=C/C(Cl)=C/c1ccccc1)c1ccco1 the results were rCAG RNA binder 8.8, PG9 Ab binder -4.0, bovine MsrA act -6.8, HGIII-sPLA2 inh 1.9, MsrA inhibitor 8.5* and MsrA inh confirm 6.6*.
`N#C/C(C(=O)N1CCCCC1)=C1\Nc2ccccc2S1` gave rCAG RNA binder 1.7, PG9 Ab binder -6.3, bovine MsrA act -7.5, HGIII-sPLA2 inh 14.4, MsrA inhibitor 8.2* and MsrA inh confirm 5.0*.
For Cc1cc(NS(=O)(=O)c2ccc(NC(=O)/C=C/c3ccco3)cc2)nc(C)n1 the results were rCAG RNA binder 12.9, PG9 Ab binder -1.8, bovine MsrA act -9.6, HGIII-sPLA2 inh -4.3, MsrA inhibitor 6.7* and MsrA inh confirm 4.8*.
Screening COC(=O)N/N=C/c1ccc(-c2cccc(Cl)c2)o1 returned rCAG RNA binder 0.8, PG9 Ab binder -1.2, bovine MsrA act -1.9, HGIII-sPLA2 inh 7.2, MsrA inhibitor 6.4* and MsrA inh confirm 5.1*.
Screening CCN1C(=O)/C(=C\N(C)C)NC1=S returned rCAG RNA binder -3.6, PG9 Ab binder -0.9, bovine MsrA act -7.4, HGIII-sPLA2 inh 5.0, MsrA inhibitor 5.0* and MsrA inh confirm 2.8.
`C[C@@H]1[C@@H](O)C[C@@]2(CC(=O)c3ccccc3O2)O[C@H]1c1ccccc1` gave rCAG RNA binder -0.5 and HGIII-sPLA2 inh -5.2.
For COC(=O)c1ccc(Cn2c(C)c(C(=O)NCc3cccs3)sc2=O)o1 the results were rCAG RNA binder 0.6, PG9 Ab binder -1.4, bovine MsrA act 3.8, HGIII-sPLA2 inh 5.1 and MsrA inhibitor -0.6.
For O=C(O)c1cccc(N2C(=O)c3ccc4c5c(ccc(c35)C2=O)C(=O)N(c2cccc(C(=O)O)c2)C4=O)c1 the results were rCAG RNA binder 4.0, PG9 Ab binder -2.1, bovine MsrA act -2.0, HGIII-sPLA2 inh -2.7 and MsrA inhibitor 0.4.
Cc1ccc(NC(=O)/C(=C\C=C\c2ccccc2)NC(=O)c2ccccc2)cc1 was read as rCAG RNA binder 12.1, PG9 Ab binder -1.8, bovine MsrA act -7.4, HGIII-sPLA2 inh 0.3 and MsrA inhibitor 3.9.
`CC1(C(=O)Nc2ccccc2F)CCN1C(=O)Cc1ccc(-c2ccccc2)cc1` (centres undefined) gave rCAG RNA binder 3.0, PG9 Ab binder -0.4, bovine MsrA act 0.1, HGIII-sPLA2 inh -4.7 and MsrA inhibitor 1.2.
For O=[N+]([O-])c1cnc(Nc2ccc(Cl)cn2)c([N+](=O)[O-])c1 the results were rCAG RNA binder -0.3, PG9 Ab binder -1.1, bovine MsrA act 1.6, HGIII-sPLA2 inh 1.6, MsrA inhibitor 6.1* and MsrA inh confirm 8.0*.
For Cc1cc(C)nc(SCC(=O)c2ccc(O)c(O)c2)n1 the results were rCAG RNA binder 9.5, PG9 Ab binder -2.5, bovine MsrA act 0.7, HGIII-sPLA2 inh -6.4 and MsrA inhibitor 1.7.
CCN(CC)c1ccc(/C=N/NC(=O)CNC(=O)c2ccccn2)cc1 was read as rCAG RNA binder 0.4, PG9 Ab binder -5.3, bovine MsrA act -7.2, HGIII-sPLA2 inh 18.8, MsrA inhibitor 6.0* and MsrA inh confirm 3.5.
Screening O=C(N/N=C\c1ccc[nH]1)c1cncc(Br)c1 returned rCAG RNA binder 0.6, PG9 Ab binder -3.0, bovine MsrA act -0.8, HGIII-sPLA2 inh 1.1, MsrA inhibitor 5.1* and MsrA inh confirm 4.6*.
Screening COc1ccc(/C=C(\CC(=O)O)c2nc3ccccc3s2)cc1O returned rCAG RNA binder 14.6, PG9 Ab binder -2.0, bovine MsrA act -9.4, HGIII-sPLA2 inh -10.3, MsrA inhibitor 5.6* and MsrA inh confirm 4.5.
Cn1c(=NC(=O)c2ccco2)sc2ccccc21 was read as rCAG RNA binder -1.1, PG9 Ab binder 0.1, bovine MsrA act -7.1, HGIII-sPLA2 inh 0.9, MsrA inhibitor 7.5* and MsrA inh confirm 5.6*.
CN(C(=O)CSc1nc2cc(C(=O)O)ccc2c(=O)n1Cc1ccccc1)C1CCS(=O)(=O)C1 (centres undefined) was read as rCAG RNA binder 10.3, PG9 Ab binder -0.2, bovine MsrA act -5.7, HGIII-sPLA2 inh -1.7 and MsrA inhibitor 0.8.
Screening O=C1C(Nc2cccc(O)c2)=C(N2CCCCC2)C(=O)c2ccccc21 returned rCAG RNA binder -8.8, PG9 Ab binder 0.0, bovine MsrA act -6.5, HGIII-sPLA2 inh -14.2, MsrA inhibitor 14.4* and MsrA inh confirm -0.1.
`O=C(N/N=C/c1ccc(N2CCCC2)c([N+](=O)[O-])c1)c1cccnc1` gave rCAG RNA binder 4.0, PG9 Ab binder -4.7, bovine MsrA act -3.8, HGIII-sPLA2 inh 4.9, MsrA inhibitor 7.5* and MsrA inh confirm 5.5*.
Screening O=C(NC1CCCCN(Cc2cccc(C(F)(F)F)c2)C1=O)c1cccc(C(F)(F)F)c1 (centres undefined) returned rCAG RNA binder 0.5 and HGIII-sPLA2 inh 11.0.
`COc1ccc2c(c1)N[C@@](CCN1C(=O)c3ccccc3C1=O)(c1[nH]c3ccccc3c1CCN1C(=O)c3ccccc3C1=O)C2=O` gave HGIII-sPLA2 inh 1.3.
Cc1ccc(-c2nc3ncccn3c2NC(=O)Nc2ccc(F)cc2)cc1 was read as rCAG RNA binder 5.0 and HGIII-sPLA2 inh -5.4.
Screening O=C(Cc1ccccc1Cl)NCCN1C(=O)C2C3C=CC(C3)C2C1=O (centres undefined) returned rCAG RNA binder 4.3 and HGIII-sPLA2 inh 16.5.
`CN(Cc1cn(CC2CCCCC2)nn1)S(=O)(=O)c1ccccc1Br` gave rCAG RNA binder 1.0 and HGIII-sPLA2 inh -2.4.
